Reference: PubChem BioAssay (NCATS)
Results filed as inconclusive are left out. Where a call stands in place of a potency, no number is given. Unmarked numbers belong to inactive results. Activity calls are given as the source filed them. Calls follow the shape of the dose curve; as a rule, active = well fitted curve in the direction sought with a large enough effect; inconclusive = small, poorly fitted or top-dose-only effect, or another doubt; inactive = no such curve, though single readings can be large; an effect the other way counts as inactive or inconclusive. Where a SMILES comes first, the peptide text is derived from it. [ ]: non-standard residue; d: D form. ξ: configuration not given here. ξPhe(βξ-Me) = CC(c1ccccc1)C(N)C(=O)O; GABA = NCCCC(=O)O

How the values were obtained:
[1] = tested on: Zika virus NS2B-NS3 protease (linked construct); assay: Primary screen NINDS Rhodamine qHTS for Zika virus inhibitors (AID 1347160); conditions: purified NS2B-NS3 protease, Rhodamine110 substrate fluorescence; series mostly up to 57.1 µM; also: nearly all actives have a fitted effect of over 55% in size; also: potency is read from the fitted curve at half-maximal effect
Summary of the method: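 Rhodamine110-peptide cleavage (1.5 µM substrate) by 25 nM linked NS2B-NS3 enzyme at pH 8.0 (Tris, Tween 20), after 15 min RT preincubation with compounds; 15-min fluorescence change normalized to controls and Hill-fitted.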

[2] = tested on: Zika virus NS2B-NS3 protease (unlinked complex); assay: Primary screen GU Rhodamine qHTS for Zika virus inhibitors: Unlinked NS2B-NS3 protease assay (AID 1347159); conditions: Recombinant ZIKV NS2B-NS3 protease, Rhodamine110 substrate fluorescence; series mostly up to 107 µM; also: nearly all actives have a fitted effect of over 60% in size; also: potency is read from the fitted curve at half-maximal effect
Summary of the method: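 Percent inhibition came from the 15-min rise in Rhodamine110 fluorescence (1.5 microM substrate, ~15% conversion), normalized to no-inhibitor and no-enzyme wells and Hill-fitted. Unlinked protease, 25 nM, pH 8.0 Tris buffer; compounds up to 114 microM, 15-min preincubation.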

[3] = Tertiary RLuc qRT-PCR qHTS assay for Zika virus inhibitors (AID 1347169); conditions: infected Vero cells, reporter luminescence, 48-72 h; series mostly up to 45.9 µM; also: top concentration of the series differs between compounds; nearly all actives have a fitted effect of over 55% in size
Summary of the method: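 Orthogonal cell-based infection assay using recombinant ZIKV-RLuc (Cambodian) in Vero cells; compound added prior to virus at MOI 1-2. Incubation lasts 48-72 hrs at 37 degrees C before live-cell Renilla substrate is added and luminescence measured.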

[4] = OV-KATE Cancer Cell Toxicity qHTS against the NCATS CANVASS Library (AID 1347345); conditions: OV-KATE cells viability, CellTiter-Glo luminescence, 72 h; series mostly up to 38.3 µM
Summary of the method: (§1)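 Toxicity is measured over 72 h of compound exposure at 37 degrees C under 5% CO2. Each well holds 1000 cells, pre-incubated for 4 hours before dosing across an 11-point range. CellTiter-Glo luminescence gives viability.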

[5] = HPAF-II Cancer Cell Toxicity qHTS against the NCATS CANVASS Library (AID 1347346); conditions: HPAF-II viability, CellTiter-Glo ATP luminescence, 72 h; series mostly up to 38.3 µM; also: nearly all actives have a fitted effect of over 55% in size; also: potency is read from the fitted curve at half-maximal effect
Summary of the method: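 Cytotoxicity read-out was CellTiter-Glo luminescence after 72 h at 37 degrees C exposure of HPAF-II cells (1000/well) to compounds in an 11-point titration.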

[6] = UWB1.289 Cancer Cell Toxicity qHTS against the NCATS CANVASS Library (AID 1347347); conditions: UWB1.289 viability, CellTiter-Glo luminescence, 72 h; series mostly up to 38.3 µM; also: nearly all actives have a fitted effect of over 60% in size
Summary of the method: as §1

[7] = OV-SAHO Cancer Cell Toxicity qHTS against the NCATS CANVASS Library (AID 1347348); conditions: OV-SAHO viability, CellTiter-Glo luminescence, 72 h; series mostly up to 38.3 µM; also: nearly all actives have a fitted effect of over 55% in size
Summary of the method: as §1

[8] = SW1088 Cancer Cell Toxicity qHTS against the NCATS CANVASS Library (AID 1347350); conditions: SW1088 viability, CellTiter-Glo luminescence, 72 h; series mostly up to 38.3 µM; also: nearly all actives have a fitted effect of over 75% in size
Summary of the method: as §1

[9] = U-118MG Cancer Cell Toxicity qHTS against the NCATS CANVASS Library (AID 1347351); conditions: U-118MG viability, CellTiter-Glo luminescence, 72 h; series mostly up to 38.3 µM
Summary of the method: as §1

[10] = COV-362 Cancer Cell Toxicity qHTS against the NCATS CANVASS Library (AID 1347352); conditions: COV-362 viability, CellTiter-Glo luminescence, 72 h; series mostly up to 38.3 µM
Summary of the method: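 Toxicity was measured as CellTiter-Glo luminescence after 72 h exposure to an 11-point compound series. Compound was added to 1000 cells/well 4 h after seeding.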

[11] = Confirmatory screen NINDS Rhodamine qHTS for Zika virus inhibitors (AID 1347161); conditions: purified enzyme assay, Rhodamine110 substrate fluorescence, 15 min; also: potency is read from the fitted curve at half-maximal effect; nearly all actives have a fitted effect of over 60% in size
Summary of the method: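 Kinetic fluorescence (Ex 480 nm, Em 540 nm) over 15 min with 1.5 microM Rhodamine110 peptide and 25 nM linked protease.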

O=C(O)CCc1cccc(O[C@@H]2O[C@H](CO)[C@@H](O)[C@H](O)[C@H]2O)c1O
Potency [1]: inactive

Cc1nnc(C(C)C)n1C1CC2CCC(C1)N2CCC(NC(=O)C1CCC(F)(F)CC1)c1ccccc1 (centres undefined)
Potency [2]: inactive | Potency [1]: inactive

CC(C)c1ccc(CC(=O)N2CCC[C@@H](c3cccc(OC(C)(C)C(=O)O)c3)C2)cc1
Potency [1]: inactive

COC1CCCC/C(C)=C/C2C=C(C)C(C)C3C(CC(C)C)NC(=O)C23C(=O)C1 (centres undefined)
Potency [1]: inactive

CC(=O)Oc1cc2c(s1)CCN([C@H](C(=O)C1CC1)c1ccccc1F)C2
Potency [1]: inactive

CN1C(=O)c2ccccc2NC(=O)[C@]12O[C@@H]2c1cccc(O)c1
Potency [1]: inactive

CCC[C@@H]1C[C@@H](C(=O)N[C@@H]([C@H]2O[C@H](SC)[C@H](O)[C@@H](O)[C@@H]2O)[C@@H](C)O)N(C)C1
Potency [1]: inactive

CC(=O)O[C@@H]1[C@@H](OC(=O)/C=C/c2ccccc2)[C@H](C)O[C@@H](O[C@H]2[C@@H]3C=CO[C@@H](O[C@@H]4O[C@H](CO)[C@@H](O)[C@H](O)[C@H]4O)[C@@H]3[C@@]3(CO)O[C@@H]23)[C@@H]1OC(C)=O
Potency [2]: inactive | Potency [1]: inactive

C[C@@H]1O[C@@H](O[C@H]2[C@H](OC(=O)[C@]34CCC(C)(C)C[C@H]3C3=CCC5[C@@]6(C)C[C@H](O)[C@H](O[C@@H]7O[C@H](CO)[C@@H](O[C@@H]8O[C@H](CO)[C@@H](O)[C@H](O)[C@H]8O)[C@H](O)[C@H]7O)[C@@](C)(CO)C6[C@H](O)C[C@@]5(C)[C@]3(C)C[C@H]4O)OC[C@H](O)[C@@H]2O)[C@H](O)[C@H](O)[C@H]1O[C@@H]1OC[C@@H](O)[C@H](O[C@@H]2OC[C@](O)(CO)[C@H]2O)[C@H]1O (some centres undefined)
activity change, negative = inhibition [1]: -19.4% [at 10.7 µM]

CC(C)(O)/C=C1/C(=O)C(C)(C)C(=O)C(C)(C)C1(O)O[C@@H]1O[C@H](COC(=O)c2cc(O)c(O)c(O)c2)[C@@H](O)[C@H](O)[C@H]1O (some centres undefined)
Potency [2]: inactive | Potency [3]: inactive

O=C(/C=C/c1ccc(O)cc1)OCC1=C[C@@H](O)[C@@H]2C=CO[C@@H](O[C@@H]3O[C@H](CO)[C@@H](O)[C@H](O)[C@H]3O)[C@H]12
Potency [1]: inactive

NCCCC[C@H](NC(=O)[C@@H]1Cc2ccccc2CN1C(=O)CCC(=O)c1ccccc1)C(=O)NCC(c1ccccc1)c1ccccc1
Potency [1]: inactive

COc1cc(/C=C/C(=O)OC2CC(C)=C(C(=O)O)/C2=C/CO[C@@H]2O[C@H](CO)[C@@H](O)[C@H](O)[C@H]2O)ccc1O (some centres undefined)
Potency [1]: inactive

CC(C)CC(=O)OC[C@H]1O[C@@](COC(=O)CC(C)C)(O[C@H]2O[C@H](CO)[C@@H](O)[C@H](O)[C@H]2OC(=O)CC(C)C)[C@@H](OC(=O)CC(C)C)[C@@H]1O
Potency [1]: inactive

CC(=O)OC[C@]1(O)[C@H]2[C@H](OC(=O)CC(C)C)OC=C(CO[C@@H]3O[C@H](CO)[C@@H](O)[C@H](O)[C@H]3O)[C@H]2C[C@@H]1O
Potency [1]: inactive

CC(C)CC1NC(=O)C(C(C)c2ccccc2)NC(=O)C(C(C)C)NC(=O)C(C)NC(=O)CCCNC(=O)C(Cc2c[nH]c3ccccc23)NC(=O)C(C)NC1=O (stereo not drawn) (cyclo([GABA]AV[ξPhe(βξ-Me)]LAW); configuration not given here)
Potency [1]: inactive

CC1=C2C(=O)O[C@@H](c3ccoc3)[C@]2(C)CCC1
Potency [2]: inactive | Potency [1]: inactive | outcome [4]: inactive | Potency [5]: inactive | outcome [6]: inactive | outcome [7]: inactive | outcome [8]: inactive | outcome [9]: inactive | outcome [10]: inactive

c1ccc(Nc2nc3c(s2)CCCc2[nH]ncc2-3)nc1
Potency [1]: inactive

CC(C)(C)c1cc(CN2CCN(CC(O)c3ccc(Cl)cc3)CC2)cc(C(C)(C)C)c1O (centres undefined)
Potency [2]: inactive | Potency [1]: inactive

CC1(C)CC2C3=CCC4C5(C)CCC(OC6OC(CO)C(O)C(OC7OC(CO)C(O)C(OC8OC(CO)C(O)C(OC9OC(COC%10OC(CO)C(O)C(O)C%10O)C(O)C(O)C9O)C8O)C7O)C6O)C(C)(C)C5CCC4(C)C3(C)CCC2(C(=O)O)CC1O (centres undefined)
activity change, negative = inhibition [2]: -21.5% [at 19.1 µM] | Potency [11]: 7.42 µM (active)

C=C[C@@]1(C)CC(=O)C2[C@](C)(O1)[C@@H](OC(C)=O)[C@@H](O)[C@H]1C(C)(C)CCC[C@]21C (some centres undefined)
Potency [1]: inactive

C=C1C(=O)O[C@H]2[C@H]1[C@@H](OC(=O)C(C)CO)C[C@@]1(C)[C@H](O)CCC(=O)[C@H]21 (some centres undefined)
Potency [2]: inactive | Potency [1]: inactive

COc1ccccc1[C@@H]1C2=C(CC(C)(C)CC2=O)Nc2n[nH]c(C(F)(F)F)c21
Potency [1]: inactive

CC(=O)O[C@H]1[C@H](Oc2ccccc2COC(=O)C2(O)C=CCCC2=O)O[C@H](CO)[C@@H](O)[C@@H]1O (some centres undefined)
Potency [2]: inactive | Potency [1]: inactive

O=C(O)C[C@H]1CCC(=O)[C@@H]1C/C=C\CCOC1OC(CO)C(O)C(O)C1O (some centres undefined)
Potency [1]: inactive

CC1(C)O[C@@]2(C)CC[C@@H]1C[C@@H]2OC1OC(CO)C(O)C(O)C1O (some centres undefined)
Potency [1]: 11.2 µM (active)

C/C=C/C=C/C(CC(=O)O)Nc1ccc(C=O)cc1 (centres undefined)
Potency [2]: 11.2 µM (active) | Potency [1]: 49.3 µM (active) | outcome [4]: inactive | Potency [5]: 3.75 µM (active) | outcome [7]: inactive | outcome [8]: inactive | outcome [9]: inactive | outcome [10]: inactive

C=C1CCC2C(C)(C)C(O)CCC2(C)C1CCC(C)CCOC(=O)CCC(=O)O (centres undefined)
Potency [1]: inactive

C=C(C)[C@H]1C[C@@H](O)C(=C)CC[C@@H](O)C(=C)[C@@H](O)C1
Potency [1]: inactive

C[C@@H]1O[C@@H](O[C@H]2[C@H](OC(C#N)c3ccc(O)cc3)O[C@H](CO)[C@@H](O)[C@@H]2O)[C@H](O)[C@H](O)[C@H]1O (some centres undefined)
Potency [2]: inactive | Potency [1]: inactive

COc1ccc(C[C@H](N)C(=O)N[C@H]2[C@@H](O)[C@H](n3cnc4c(N(C)C)ncnc43)O[C@@H]2CO)cc1
Potency [1]: inactive
